# Records with an inconclusive call do not appear. The source made the active and inactive calls. Rule for the calls: active = hit-call score of the fitted dose curve at least 0.9, where 1 is the maximum; inconclusive = response in the unintended direction; inactive = score below 0.9.
# Assays:
# [1] = target: Luciferin 4-monooxygenase (Photinus pyralis) (UniProt P08659); assay: CCTE_Simmons_QuantiLum_inhib_2: CCTE's Firefly Luciferase Inhibition Assay, Simmons Lab (AID 2283767);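 for AC50: potency for inhibitors that lower luciferase luminescence relative to DMSO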
# Luciferin 4-monooxygenase (Photinus pyralis), sequence (P08659 whole entry, looked up): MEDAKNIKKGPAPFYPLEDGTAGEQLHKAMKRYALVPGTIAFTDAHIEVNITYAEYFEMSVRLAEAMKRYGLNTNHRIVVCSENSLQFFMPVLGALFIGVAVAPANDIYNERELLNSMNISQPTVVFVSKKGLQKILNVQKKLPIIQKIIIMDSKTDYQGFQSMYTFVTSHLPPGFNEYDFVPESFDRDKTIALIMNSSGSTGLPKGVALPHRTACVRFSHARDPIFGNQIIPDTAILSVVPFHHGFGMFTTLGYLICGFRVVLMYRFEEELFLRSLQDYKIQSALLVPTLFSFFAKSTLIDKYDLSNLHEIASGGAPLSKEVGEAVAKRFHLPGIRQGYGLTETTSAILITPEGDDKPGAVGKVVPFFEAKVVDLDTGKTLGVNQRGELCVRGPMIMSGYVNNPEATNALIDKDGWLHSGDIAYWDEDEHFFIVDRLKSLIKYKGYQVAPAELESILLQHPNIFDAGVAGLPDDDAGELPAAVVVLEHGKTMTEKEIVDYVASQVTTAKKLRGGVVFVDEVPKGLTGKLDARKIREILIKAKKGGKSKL
# In short: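 Cell-free QuantiLum luciferase, 5 ng/well; compounds 5 nM–87.5 uM final, 8 conc, 0.5% DMSO; 30 min, 37C, dark. Detection reagent (150 uM D-luciferin, 147 uM dATP, CoA, DTT, pH 7.8 final) injected per well, kinetic luminescence. Triplicate biological replicates.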
# [2] = target: zebrafish Estrogen Receptor (ESR1), esr1 (gene 259252) (UniProt P57717); assay: ATG_zfER1_XSP1: Attagene TRANS-FACTORIAL Multi-Species (XSP1) HepG2 Assay for zebrafish Estrogen Receptor (ESR1) (AID 2283772)
# zebrafish Estrogen Receptor (ESR1), esr1 (gene 259252), sequence (P57717 whole entry, looked up, the tested form may be a part): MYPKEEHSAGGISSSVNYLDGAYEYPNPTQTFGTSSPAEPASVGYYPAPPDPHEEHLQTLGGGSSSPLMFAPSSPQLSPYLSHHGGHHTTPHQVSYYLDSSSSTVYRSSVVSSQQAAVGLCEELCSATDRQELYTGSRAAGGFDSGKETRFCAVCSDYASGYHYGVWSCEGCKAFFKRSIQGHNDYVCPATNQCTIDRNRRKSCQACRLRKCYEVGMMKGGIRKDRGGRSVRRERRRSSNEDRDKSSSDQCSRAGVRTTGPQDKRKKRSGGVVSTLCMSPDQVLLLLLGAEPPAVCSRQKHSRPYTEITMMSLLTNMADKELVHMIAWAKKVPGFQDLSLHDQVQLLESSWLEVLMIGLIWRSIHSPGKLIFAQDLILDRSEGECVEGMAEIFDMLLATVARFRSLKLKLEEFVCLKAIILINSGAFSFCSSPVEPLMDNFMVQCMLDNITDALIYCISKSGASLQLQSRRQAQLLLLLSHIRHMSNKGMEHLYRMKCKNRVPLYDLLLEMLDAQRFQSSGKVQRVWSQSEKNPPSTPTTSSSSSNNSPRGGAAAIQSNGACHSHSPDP
# In short: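 Transfect HepG2 with GAL4-UAS multi-reporter constructs; treat 24 h (medium carries 3 nM 6-alpha-fluorotestosterone); extract RNA, reverse-transcribe, PCR-amplify, FAM-label, digest with HpaI; resolve by capillary electrophoresis and compare against DMSO baseline.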
# [3] = system: zebrafish Estrogen Receptor (ESR2B), gene 317733; assay: ATG_zfER2b_XSP1: Attagene TRANS-FACTORIAL Multi-Species (XSP1) HepG2 Assay for zebrafish Estrogen Receptor (ESR2B) (AID 2283773)
# In short: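 Multiplexed TRANS format in transfected HepG2 liver cells, chimeric NR-Gal4 from zebrafish ESR2B. 24 h dosing; medium contains 3 nM 6-alpha-fluorotestosterone. mRNA induction by RT-PCR/CE, positive direction vs DMSO.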
# [4] = system: frog Estrogen Receptor (ESR2), gene 100174814; assay: ATG_frER2_XSP1: Attagene TRANS-FACTORIAL Multi-Species (XSP1) HepG2 Assay for frog Estrogen Receptor (ESR2) (AID 2283774)
# In short: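 HepG2, transient MRTU transfection (GAL4-UAS reporters, exogenous NR-Gal4 chimeras); 24 h compound exposure; 3 nM 6α-fluorotestosterone co-added; total RNA → RT-PCR → 6-FAM primer extension → HpaI → CE. Positive direction vs DMSO.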
# [5] = ACEA_AR_agonist_AUC_viability: ACEA Biosciences xCELLigence Real-Time Cell Analysis on Androgen Receptor Agonism for Viability (AID 2283775);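 for AC50: viability read 80 hours after compound addition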
# In short: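 Viability endpoint from xCELLigence impedance in 22Rv1 prostate cells at 80 h. Eight-point series, 100 uM maximum final.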
# [6] = system: frog Estrogen Receptor (ESR1), gene 398734; assay: ATG_frER1_XSP1: Attagene TRANS-FACTORIAL Multi-Species (XSP1) HepG2 Assay for frog Estrogen Receptor (ESR1) (AID 2283777)
# In short: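 Transient MRTU transfection, HepG2 (human liver); 24 h dosing, 3 nM 6α-fluorotestosterone co-added; RNA → RT-PCR → 6-FAM labeling → CE; upward activity vs DMSO.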
# [7] = system: zebrafish Estrogen Receptor (ESR2A), gene 317734; assay: ATG_zfER2a_XSP1: Attagene TRANS-FACTORIAL Multi-Species (XSP1) HepG2 Assay for zebrafish Estrogen Receptor (ESR2A) (AID 2283778)
# In short: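 Transient transfection of HepG2 (human liver) with MRTU constructs; chemical dosing for 24 h; medium contained 3 nM 6-alpha-fluorotestosterone to partly stimulate AR. RT-PCR/CE fluorescence of reporter transcripts; positive direction vs DMSO.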
# [8] = target: chicken Estrogen Receptor (ESR1), ESR1 (gene 396099) (UniProt P06212); assay: ATG_chERa_XSP1: Attagene TRANS-FACTORIAL Multi-Species (XSP1) HepG2 Assay for chicken Estrogen Receptor (ESR1) (AID 2283779)
# chicken Estrogen Receptor (ESR1), ESR1 (gene 396099), sequence (P06212 whole entry, looked up, the tested form may be a part): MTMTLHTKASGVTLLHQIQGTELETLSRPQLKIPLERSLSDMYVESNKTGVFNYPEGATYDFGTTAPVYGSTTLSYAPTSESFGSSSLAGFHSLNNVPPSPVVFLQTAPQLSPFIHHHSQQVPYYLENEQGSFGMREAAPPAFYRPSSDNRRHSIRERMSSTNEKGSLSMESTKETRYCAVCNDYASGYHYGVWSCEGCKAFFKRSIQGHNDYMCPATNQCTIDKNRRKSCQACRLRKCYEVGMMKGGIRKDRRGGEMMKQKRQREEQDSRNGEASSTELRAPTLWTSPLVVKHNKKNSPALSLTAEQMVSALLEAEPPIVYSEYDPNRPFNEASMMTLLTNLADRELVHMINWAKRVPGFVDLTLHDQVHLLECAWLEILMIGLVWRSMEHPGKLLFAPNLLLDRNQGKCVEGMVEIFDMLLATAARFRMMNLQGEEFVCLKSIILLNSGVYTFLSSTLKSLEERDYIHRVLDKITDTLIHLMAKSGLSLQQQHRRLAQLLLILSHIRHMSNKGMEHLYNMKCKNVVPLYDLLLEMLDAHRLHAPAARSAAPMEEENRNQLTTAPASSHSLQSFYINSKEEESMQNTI
# In short: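 Read-out: fluorescent reporter mRNA fragments resolved by capillary electrophoresis after RT-PCR and HpaI digestion. Transfected HepG2 cells carried chimeric NR-Gal4 constructs, were dosed 24 h with 3 nM 6-alpha-fluorotestosterone added, and activity was fitted upward relative to DMSO.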
# [9] = system: turtle Estrogen Receptor (ESR1), gene 101933533; assay: ATG_trERa_XSP1: Attagene TRANS-FACTORIAL Multi-Species (XSP1) HepG2 Assay for turtle Estrogen Receptor (ESR1) (AID 2283781)
# In short: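 Transfect HepG2 with reporter units → dose chemical 24 h (medium has 3 nM 6-alpha-fluorotestosterone) → isolate RNA, RT-PCR → FAM primer extension, HpaI digest → capillary electrophoresis; gain of signal vs DMSO.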
# [10] = ACEA_AR_antagonist_AUC_viability: ACEA Biosciences xCELLigence Real-Time Cell Analysis on Androgen Receptor Antagonism for Viability (AID 2283776);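 note: 22Rv1 human prostate cancer cells growing on impedance electrode plates; area under impedance growth curve at 80 h after dosing as viability; hits lower the growth signal relative to DMSO meaning cytotoxicity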
# In short: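 Viability endpoint from label-free cell-index monitoring: 22Rv1 cultures treated with an eight-point 1:4 dilution series starting at 100 uM final, AUC at 80 h fitted against DMSO.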
# [11] = system: chicken Androgen Receptor (AR), gene 422165; assay: ATG_chAR_XSP1: Attagene TRANS-FACTORIAL Multi-Species (XSP1) HepG2 Assay for chicken Androgen Receptor (AR) (AID 2283768)
# In short: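 Reporter mRNA read by RT-PCR with fluorescent labelling and capillary electrophoresis 24 h after chemical dosing of transiently transfected HepG2 cells. Chicken AR-Gal4 chimera, partially stimulated with 3 nM 6-alpha-fluorotestosterone; activity fitted upward relative to DMSO.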
# [12] = target: Estrogen receptor (Homo sapiens) (UniProt P03372); assay: ATG_hERa_XSP1: Attagene TRANS-FACTORIAL Multi-Species (XSP1) HepG2 Assay for human Estrogen Receptor (ESR1) (AID 2283780)
# Estrogen receptor (Homo sapiens), sequence (P03372 whole entry, looked up, the tested form may be a part): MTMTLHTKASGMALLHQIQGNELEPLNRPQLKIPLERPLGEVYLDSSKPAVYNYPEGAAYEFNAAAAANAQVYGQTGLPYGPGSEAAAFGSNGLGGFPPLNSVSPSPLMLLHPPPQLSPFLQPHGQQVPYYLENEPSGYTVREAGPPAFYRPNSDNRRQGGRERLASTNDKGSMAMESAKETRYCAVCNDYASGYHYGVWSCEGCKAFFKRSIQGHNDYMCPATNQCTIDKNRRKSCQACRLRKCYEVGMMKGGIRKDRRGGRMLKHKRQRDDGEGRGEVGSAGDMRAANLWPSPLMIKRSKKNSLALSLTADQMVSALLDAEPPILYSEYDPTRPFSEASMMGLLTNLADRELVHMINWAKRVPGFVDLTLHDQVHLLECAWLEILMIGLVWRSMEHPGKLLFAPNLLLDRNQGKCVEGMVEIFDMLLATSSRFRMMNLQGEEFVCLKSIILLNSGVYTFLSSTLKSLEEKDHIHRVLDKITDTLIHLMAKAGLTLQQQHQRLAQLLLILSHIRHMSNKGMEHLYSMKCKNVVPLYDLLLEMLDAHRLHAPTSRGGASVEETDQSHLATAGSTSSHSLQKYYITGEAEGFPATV
# In short: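 Reporter transcripts from multiplexed GAL4-UAS units driven by NR-Gal4 chimeras in transiently transfected HepG2 were measured by RT-PCR with capillary electrophoresis 24 h post-dose, with 3 nM 6-alpha-fluorotestosterone present; gain-of-signal relative to DMSO.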
structure (smiles),measurement,setting,value
CC/C(=C(/CC)c1ccc(O)cc1)c1ccc(O)cc1,outcome,[1],inactive
same,AC50,[2],0.00024 µM (active)
same,AC50,[3],6.71e-05 µM (active)
same,AC50,[4],7.8e-05 µM (active)
same,AC50,[5],21.3 µM (active)
same,AC50,[6],0.0517 nM (active)
same,AC50,[7],4.85e-05 µM (active)
same,AC50,[8],0.0429 nM (active)
same,AC50,[9],3.79e-05 µM (active)
CCCOC(=O)c1cc(O)c(O)c(O)c1,outcome,[1],inactive
same,AC50,[5],50 µM (active)
C[C@]12CC[C@@H]3c4ccc(O)cc4CC[C@H]3[C@@H]1CC[C@H]2O,outcome,[1],inactive
same,AC50,[5],90.7 µM (active)
same,AC50,[10],84.1 µM (active)
OC12N=C(c3ccccc3)SC1Cc1cc(Cl)ccc12 (configuration not stated),AC50,[1],17.1 µM (active)
same,AC50,[5],83.3 µM (active)
same,AC50,[10],76.2 µM (active)
Cc1c2ccccc2c(C)c2c1ccc1ccccc12,outcome,[1],inactive
same,AC50,[11],8.7 µM (active)
same,AC50,[2],9.59 µM (active)
same,AC50,[3],16.9 µM (active)
same,AC50,[4],9 µM (active)
same,AC50,[5],50 µM (active)
same,AC50,[6],5910 nM (active)
same,AC50,[7],15.7 µM (active)
same,AC50,[8],5860 nM (active)
same,AC50,[12],3.92 µM (active)
same,AC50,[9],15.7 µM (active)
CC[C@H](NC(=O)c1cc(F)ccc1NS(=O)(=O)c1cccc2cccnc12)c1ccccc1,AC50,[5],57.2 µM (active)
CCCCCCCCCCCCO,outcome,[5],inactive
CCOC(=O)O[C@H](C)OC(=O)c1ccc2c(c1)cc(C(=O)NC1CCN(C(C)C)CC1)n2Cc1cc(-c2ccc(Cl)s2)on1,outcome,[1],inactive
same,AC50,[5],10.3 µM (active)
CCN(Cc1cccc(S(=O)(=O)O)c1)c1ccc(C(=C2C=CC(=[N+](CC)Cc3cccc(S(=O)(=O)O)c3)C=C2)c2ccccc2S(=O)(=O)[O-])cc1,AC50,[1],15.8 µM (active)
same,outcome,[10],inactive
CO[C@H]1/C=C/O[C@@]2(C)Oc3c(C)c(O)c4c(O)c(c(/C=N/N5CCN(C)CC5)c(O)c4c3C2=O)NC(=O)/C(C)=C\C=C\[C@H](C)[C@H](O)[C@@H](C)[C@@H](O)[C@@H](C)[C@H](OC(C)=O)[C@@H]1C,AC50,[1],22.6 µM (active)
CN(C)c1ccc(C(=C2C=CC(=[N+](C)C)C=C2)c2ccc(N(C)C)cc2)cc1,AC50,[1],3.03 µM (active)
same,AC50,[5],0.281 µM (active)
same,AC50,[10],0.161 µM (active)
CN(C[C@@H](CC[N+]12CCC(C3CCCCC3)(CC1)CC2)c1ccc(Cl)c(Cl)c1)C(=O)c1cc(C(F)(F)F)cc(C(F)(F)F)c1,outcome,[1],inactive
same,AC50,[5],5.81 µM (active)
OCCO,outcome,[5],inactive
Oc1ccccc1,outcome,[1],inactive
same,outcome,[5],inactive
CC1=CC(=O)/C(=C(/C)O)C(=O)O1,outcome,[5],inactive
O=C(O)Cc1cc(I)c(Oc2ccc(O)c(I)c2)c(I)c1,outcome,[1],inactive
same,AC50,[5],22 µM (active)
c1ccc2n[nH]nc2c1,outcome,[5],inactive

# From PubChem BioAssay (EPA / NIEHS)
